Most compounds without a hit are left out; they make up all but 12% or so of the library.
JMJD2A Tudor inh: blocks the human JMJD2A Tudor domain. AlphaScreen JMJD2A-Tudor / H3K4me3 peptide binding. O75164. AID 504339. 390,000 compounds, 4.4% hits. Potency, µM (highest dose often 114 µM), for the others: top-dose activity change, negative = inhibition, hits mostly inhibitors; further: on the % scale 0 is the no-effect control and ±100 the full control effect; nearly all actives have a fitted effect of over 50% in size
Sfp PPTase inh: Sfp phosphopantetheinyl transferase inhibition; Q9F4F7; Biochemical Sfp PPTase activity, qHTS; Potency, µM, inactives show largest response in the series, negative = inhibition, actives largely listed as inhibitors; 310,000 compounds, 3.5% hits;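 further: the enzyme is Sfp with the accession as filed and its product quenches rhodamine fluorescence; 0% = enzyme reaction without inhibitor and -100% = no enzyme wells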
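Step 1, compound plus 15 nM Sfp-PPTase, 15 min, room temperature. Step 2, add rhodamine-CoA (5 uM) and BHQ-2-YbbR (12.5 uM). Step 3, read 525/598 nm fluorescence at 0 and 30 min.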
HP1b binding inh: inhibitors of HP1-beta chromodomain binding to methylated histone tails. P83916. AlphaScreen HP1-beta / biotin-H3K9me3 peptide binding. Potency, µM (series often up to 114 µM), for the others: top-dose activity change, negative = inhibition, hits mostly inhibitors. 390,000 compounds, 0.56% hits; further: nearly all actives have a fitted effect of over 70% in size
Target sequence (P83916 whole entry, looked up): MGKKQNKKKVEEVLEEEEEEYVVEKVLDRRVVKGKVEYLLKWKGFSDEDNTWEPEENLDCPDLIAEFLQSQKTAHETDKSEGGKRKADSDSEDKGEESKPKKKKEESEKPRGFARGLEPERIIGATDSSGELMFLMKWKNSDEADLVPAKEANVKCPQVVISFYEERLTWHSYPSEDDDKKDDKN
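Compound inhibition of the preformed complex between 50 nM HP1-beta and 50 nM biotinylated H3K9me3 peptide was read by AlphaScreen. Buffer was PBS pH 7.4 with 0.01% Tween-20. Incubations ran 30 min at room temperature, with 10 ug/mL donor/acceptor beads.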
G9a block: inhibitors of human histone lysine methyltransferase G9a. G9a H3K9 monomethylation, AlphaScreen, 2 h. AID 504332. 350,000 compounds, 8.8% hits. Potency, µM (highest dose often 102 µM), for inactives: at the highest dose activity, negative = inhibition, most hits filed as inhibitors. Q96KQ7; further: on the % scale 0 is the no-effect control and ±100 the full control effect; nearly all actives have a fitted effect of over 75% in size
Target sequence (Q96KQ7 913-1193 limits assumed): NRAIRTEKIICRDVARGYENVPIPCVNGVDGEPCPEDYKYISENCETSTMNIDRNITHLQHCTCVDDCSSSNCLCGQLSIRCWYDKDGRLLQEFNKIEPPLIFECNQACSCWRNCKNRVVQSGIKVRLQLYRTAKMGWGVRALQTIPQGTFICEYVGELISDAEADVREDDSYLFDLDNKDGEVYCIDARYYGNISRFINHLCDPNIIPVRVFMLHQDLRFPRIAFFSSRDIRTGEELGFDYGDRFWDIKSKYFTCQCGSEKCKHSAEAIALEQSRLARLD
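Quantitative HTS format: methyltransferase activity on a biotin-tagged H3K9 peptide is measured by AlphaScreen, using a rabbit anti-monomethyl-H3K9 antibody with streptavidin donor and anti-IgG acceptor beads. Final levels are 20 nM enzyme, 500 nM peptide, 20 uM SAM; 2 h RT.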
TDP1 inh: blocks human tyrosyl-DNA phosphodiesterase 1 | Q9NUW8 | recombinant TDP1, AlphaScreen DNA substrate cleavage | Potency, µM (doses to about 130 µM), for the others: top-dose activity change, negative = inhibition, most hits filed as inhibitors | 350,000 compounds, 0.28% hits | AID 485290; further: on the % scale 0 is the no-effect control and ±100 the full control effect; nearly all actives have a fitted effect of over 40% in size
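Steps: enzyme plus compound, 15 min RT; add biotin/phosphotyrosine-FITC oligonucleotide (15 nM final), react 5 min; add donor/acceptor beads (10 ug/ml final), 10 min; read AlphaScreen. Tdp1 at 1 nM final.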
BAZ2B inh: blocks human BAZ2B. Q9UIF8. AlphaScreen BAZ2B-H3K14Ac peptide displacement. Potency, µM (doses to about 114 µM), without a hit: top-dose activity change, negative = inhibition, hits mostly inhibitors. 360,000 compounds, 4.4% hits; further: on the % scale 0 is the no-effect control and ±100 the full control effect; nearly all actives have a fitted effect of over 60% in size
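Complex of BAZ2B and biotin-H3K14Ac (50 nM apiece) forms over 30 min at RT, then faces library compounds up to 110 uM for another 30 min; AlphaScreen beads added, 20 min dark incubation, luminescence read.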
* hit, by the source's call; ? = inconclusive; . = no result shown; [ ] = remark or other dose. The call rests on the fitted dose curve; in most records, active means well fitted curve in the direction sought with a large enough effect; inconclusive means small, poorly fitted or top-dose-only effect, or another doubt; inactive means no such curve, though single readings can be large; an effect the other way counts as inactive or inconclusive. Potency means the concentration at half of the fitted maximal effect.

SMILES	JMJD2A Tudor inh	Sfp PPTase inh	HP1b binding inh	G9a block	TDP1 inh	BAZ2B inh
CC(=O)Nc1ccc(S(=O)(=O)NNC(=O)COc2cccc(C)c2)cc1	50µM*	79µM*	-21%	6.3µM*	12%	5%[57.1 µM]
COC(=O)C1CC2=C(CCC2=O)N(c2ccccc2)C1=O (stereo unspecified)	-9%	.	17%	.	.	.
CCC[C@@H]1C[C@@]1(CCC)C(NC(=O)OCc1ccccc1)c1ccc(-c2ccccc2)cc1 (stereo partly specified)	.	23%	.	.	-3%	.
COc1cccc(N2CCN(c3ccc4nnc(CCC(=O)Nc5ccccc5OC)n4n3)CC2)c1	-36%	-9%	4%	-45%	9%	?
Cc1nc(CSc2ccc(Cl)cc2)cs1	39%	5%	34%	54%	.	20%
O=C1c2ccccc2C(=O)C12OC2c1cccc2ccccc12 (stereo unspecified)	-24%	28µM*	12%	6.3µM*	-5%	1%
C=CCOc1ccc(C(c2c(C(=O)O)[nH]c3ccccc23)c2c(C(=O)O)[nH]c3ccccc23)cc1	79µM*	-3%	71µM*	35µM*	.	50µM*
COc1ccc(CCN2C(=O)c3ccccc3C2(O)c2ncc[nH]2)cc1OC (stereo unspecified)	-6%[11.4 µM]	?	-20%	22µM*	0%	?
O=C(OCc1nnc(-c2ccccc2)o1)c1ccc(CO)cc1	1%	10%	26%	-3%	2%	-5%
O=C(Nc1nc(-c2cc(Cl)sc2Cl)cs1)c1ccc(Br)s1	0%	-23%	18%	8%[59 µM]	3%	-3%
NC(=O)CSc1nc2ccccc2c(=O)n1CCc1ccccc1	-2%	-8%	24%	79µM*	.	8%
Cc1cccc(OCCCC(=O)Nc2ccc(S(=O)(=O)Nc3nccs3)cc2)c1C	?	11%	-20%	45µM*	7%[56.1 µM]	?
CCN(CC)S(=O)(=O)c1ccc2c(c1)nc(CN(C)C(=O)Nc1ccc(F)cc1)n2C	-4%	.	35%	?	4%	-5%
CCOC(=O)c1ccc(-n2c(N)c(C(=O)OC)c3nc4ccccc4nc32)cc1	1%	.	57%	-4%[59 µM]	7%	-1%
Cc1ccc(-c2nc3ccccn3c2Nc2ccc3c(c2)OCO3)cc1	25µM*	.	?	10µM*	2%[12.3 µM]	18µM*
COc1cc(/C=N/Nc2cccc(C)c2)cc(Br)c1O	50µM*	-1%	?	8.9µM*	3%	45µM*
COCCn1c(C)cc(C(=O)COC(=O)c2c(C)nn(Cc3ccccc3)c2C)c1C	?	-1%	?	79µM*	4%	?
CN(Cc1ccccc1)C(=O)c1ccc2c(c1)N(Cc1ccccc1Cl)C(=O)c1ccccc1S2	-18%	.	18%	?	5%	-1%
O=C(CCN1C(=O)/C(=C/c2ccccc2F)SC1=S)NCCCn1ccnc1	?	-12%	-7%	.	9%	40µM*
CC1(C)CC(N=c2cc(-c3ccccc3)oc3ccc(Cl)cc23)CC(C)(C)N1	-23%	-30%	19%	71µM*	2%	?
Nc1nc2ccc([N+](=O)[O-])cc2[nH]1	-3%	13%	29%	16%	8%	-8%
CC(=O)C(=Nc1ccccc1Cl)NNc1ccc(Cl)cc1	32µM*	-15%	50µM*	7.9µM*	7%	28µM*
COC1=CC(=O)C(O)=C/C1=C\C=C\c1ccccc1	.	11µM*	.	.	18%[56.1 µM]	.
CS(=O)(=O)N(Cc1ccc(Cl)cc1)c1ccc(C(=O)N2CCN(c3ccccc3)CC2)cc1	89µM*	-15%	-5%	7.9µM*	7%	?
Cc1cc2c(cc(C(=O)OC(C(=O)NCc3ccco3)C(C)C)n2C)o1 (stereo unspecified)	?	?	-15%	40µM*	8%	?
SMILES	JMJD2A Tudor inh	Sfp PPTase inh	HP1b binding inh	G9a block	TDP1 inh	BAZ2B inh
Cc1cccc(C2NC(=O)c3ccccc3O2)c1 (stereo unspecified)	12%[57.1 µM]	2%	68%	16%	.	-5%
COCCCn1c(-c2ccccc2Cl)n[nH]c1=S	7.9µM*	9%	22%	2.2µM*	.	-1%
Cc1nc2ccccc2c(=O)n1/N=C/c1c(O)ccc2ccccc12	-30%	0%	-18%	32µM*	5%	25µM*
O=c1c(-c2ccc(Cl)cc2)nc2cnc(N3CCNCC3)nc2n1Cc1ccc(F)cc1	.	45µM*	.	-6%[12.7 µM]	.	.
Cn1c(SCC(=O)N2CCCC2)nc2cccnc21	8%	13%	31%	?	8%	-22%
CCCCN(CC)c1nc(-c2ccccc2F)nc2ccccc12	111%	.	161%	45%[59 µM]	-9%	191%
O=C(NC(=S)N1CCCC1)c1ccccc1Cl	-2%	14%	18%	17%	2%	-14%
COc1cc(/C=C/C(=O)Nc2nnc(C(C)(C)C)s2)cc(OC)c1OC	-24%	50µM*	?	4.5µM*	3%	13%
Cc1ccc(CN2CCNC(=O)C2CC(=O)N(C)C2CCOCC2)cc1 (stereo unspecified)	-8%	6%	40%	50µM*	1%	3%
CC(=O)c1ccc(N2C(=O)N(CC(=O)c3ccc(F)cc3)c3ccccc3S2(=O)=O)cc1	-23%	.	28%	-2%[59 µM]	0%	-4%
O=[N+]([O-])c1ccc(Cl)c(CN2CCC(O)CC2)c1	10µM*	50µM*	45µM*	7.9µM*	-3%	56µM*
NC(=O)C1Cc2ccccc2CN1S(=O)(=O)c1cccs1 (stereo unspecified)	-4%	25%	47%	-5%	0%	-4%
COc1ccc(S(=O)(=O)N2CCN(CC3CC=CCC3)CC2)cc1 (stereo unspecified)	-13%	-3%	27%	21%	-21%	3%
CC(Oc1ccc(F)cc1)C(=O)Nc1nc(-c2ccccn2)cs1 (stereo unspecified)	35µM*	.	7%	?	.	45µM*
CC(Oc1ccc(F)cc1)C(=O)Nc1nc(-c2ccc(F)cc2)ns1 (stereo unspecified)	-1%	.	53%	33%[59 µM]	5%	25%
Cn1c(N)c(C(=O)COC(=O)c2cc(C(F)(F)F)nc3ccccc23)c(=O)n(Cc2ccccc2)c1=O	-29%	21%	20%	?	12%	-26%
Cc1ccc(C(=O)CSc2nccn2-c2ccccc2)cc1	?	?	?	32µM*	3%	56µM*
CCCCCNC(=O)c1cn(CC)c2cc(N3CCN(C)CC3)c(F)cc2c1=O	-10%	8%	-3%	43%[0.501 µM]	.	-2%
Cc1cccc2nc(CSc3nnnn3-c3ccccc3)cn12	-27%[57.1 µM]	21%	61%	-12%	2%	-2%
COCCNC(=O)CSc1nc2sc(C)c(C)c2c(=O)n1-c1ccccc1	-7%	21%	19%	-11%	5%	0%
CC(C)(C)c1ccc(-c2nc(SCCOc3ccc(Cl)cc3)n3[nH]c(=O)cc3n2)cc1	?	.	44%	18%[59 µM]	5%	50µM*
COc1ccc(-n2c(C(C)n3nc(C)c([N+](=O)[O-])c3C)n[nH]c2=S)cc1 (stereo unspecified)	13µM*	0%	40%	6.3µM*	0%	-5%
CCSc1ccc2c(c1)N(CCCN1CCN(C)CC1)c1ccccc1S2	40µM*	-9%	?	14µM*	23%[21 µM]	35µM*

Bioassay records as filed in PubChem BioAssay.
